# Measurements from paper PMC7862700, “An all-to-all approach to the identification of sequence-specific readers for epigenetic DNA modifications on cytosine”.
# Key:
# Assay in all cases: DAPPL (digital affinity profiling via proximity ligation, sequencing); 10 mM Tris-HCl pH 7.5, 50 mM NaCl, 1 mM DTT, 4% glycerol, room temperature, 30 min; GST-TFs on glutathione beads, 16-mer random dsDNA library, 0.1% formaldehyde crosslink after washing; high values mean tight binding
# [1] = target: T1, FEV (Homo sapiens, UniProt Q99581 1-238); details: protein: recombinant; tags: N-terminal GST; dsDNA, one strand shown
# T1 sequence: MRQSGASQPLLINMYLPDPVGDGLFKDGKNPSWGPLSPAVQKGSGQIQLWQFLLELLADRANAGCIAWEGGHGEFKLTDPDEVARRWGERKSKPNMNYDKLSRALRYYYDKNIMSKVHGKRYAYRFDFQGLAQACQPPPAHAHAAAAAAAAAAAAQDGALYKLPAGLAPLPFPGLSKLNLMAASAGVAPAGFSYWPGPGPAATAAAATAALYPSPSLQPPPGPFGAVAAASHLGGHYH
# How it was run: (§1)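 Sequencing on an Illumina NextSeq500 followed washing, crosslinking with 0.1% formaldehyde, proximity ligation (BsaI/T4 ligase, 1 h, 37 °C) and PCR amplification of pools that had been incubated for 30 min at room temperature with 200 nmole of a random double-stranded 16-mer DNA library in Tris/NaCl/DTT/glycerol buffer. Each pool held DNA-barcoded human transcription factors, expressed in yeast as GST fusions and captured on glutathione beads, plus a tag-only sample. Binding signal is a hexamer's read frequency for a factor divided by its frequency in the tag-only sample.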
# [2] = target: ETV5 (Homo sapiens, UniProt P41161 1-510); details: protein: recombinant; tags: N-terminal GST; dsDNA, one strand shown
# How it was run: as §1
# [3] = target: HSF1 (Homo sapiens, UniProt Q00613 1-529); details: protein: recombinant; tags: N-terminal GST; chain copies: 3; dsDNA, one strand shown
# How it was run: as §1
# [4] = target: T2, SPIC (Homo sapiens, UniProt Q8N5J4 1-248); details: protein: recombinant; tags: N-terminal GST; dsDNA, one strand shown
# T2 sequence: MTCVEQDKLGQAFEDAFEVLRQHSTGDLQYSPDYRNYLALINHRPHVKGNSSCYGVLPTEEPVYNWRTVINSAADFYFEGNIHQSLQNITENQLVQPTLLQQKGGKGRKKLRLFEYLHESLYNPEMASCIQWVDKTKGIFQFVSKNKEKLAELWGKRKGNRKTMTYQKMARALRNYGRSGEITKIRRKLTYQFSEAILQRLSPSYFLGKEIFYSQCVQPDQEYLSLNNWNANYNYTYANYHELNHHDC
# How it was run: as §1
# [5] = target: ELF4 (Homo sapiens, UniProt Q99607 1-663); details: protein: recombinant; tags: N-terminal GST; dsDNA, one strand shown
# How it was run: as §1
# [6] = target: T3, ELK4 (Homo sapiens, UniProt P28324-2 1-405); details: protein: recombinant; tags: N-terminal GST; dsDNA, one strand shown
# T3 sequence: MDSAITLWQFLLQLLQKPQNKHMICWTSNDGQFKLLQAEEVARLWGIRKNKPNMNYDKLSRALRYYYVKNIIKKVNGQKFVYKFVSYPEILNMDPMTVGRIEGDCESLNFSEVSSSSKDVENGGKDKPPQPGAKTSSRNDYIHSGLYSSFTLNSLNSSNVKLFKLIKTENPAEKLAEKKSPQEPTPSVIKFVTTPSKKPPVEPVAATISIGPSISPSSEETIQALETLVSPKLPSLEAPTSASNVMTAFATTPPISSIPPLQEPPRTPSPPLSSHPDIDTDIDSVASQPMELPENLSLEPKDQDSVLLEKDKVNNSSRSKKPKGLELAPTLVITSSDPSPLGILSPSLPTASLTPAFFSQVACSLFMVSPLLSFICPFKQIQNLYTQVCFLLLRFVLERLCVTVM
# How it was run: as §1
# [7] = target: T4, ETV2 (Homo sapiens, UniProt O00321 1-342); details: protein: recombinant; tags: N-terminal GST; dsDNA, one strand shown
# T4 sequence: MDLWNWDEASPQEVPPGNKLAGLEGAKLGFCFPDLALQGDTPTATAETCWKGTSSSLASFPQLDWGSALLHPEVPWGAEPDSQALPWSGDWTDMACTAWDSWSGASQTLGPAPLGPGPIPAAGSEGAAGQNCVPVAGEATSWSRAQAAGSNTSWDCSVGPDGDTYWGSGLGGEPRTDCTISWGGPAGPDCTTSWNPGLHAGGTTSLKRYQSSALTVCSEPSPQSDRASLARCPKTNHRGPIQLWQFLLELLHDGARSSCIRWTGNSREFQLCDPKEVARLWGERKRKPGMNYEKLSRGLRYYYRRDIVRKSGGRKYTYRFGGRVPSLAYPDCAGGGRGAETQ
# How it was run: as §1
# [8] = target: T5, ELF3 (Homo sapiens, UniProt P78545 1-371); details: protein: recombinant; tags: N-terminal GST; dsDNA, one strand shown
# T5 sequence: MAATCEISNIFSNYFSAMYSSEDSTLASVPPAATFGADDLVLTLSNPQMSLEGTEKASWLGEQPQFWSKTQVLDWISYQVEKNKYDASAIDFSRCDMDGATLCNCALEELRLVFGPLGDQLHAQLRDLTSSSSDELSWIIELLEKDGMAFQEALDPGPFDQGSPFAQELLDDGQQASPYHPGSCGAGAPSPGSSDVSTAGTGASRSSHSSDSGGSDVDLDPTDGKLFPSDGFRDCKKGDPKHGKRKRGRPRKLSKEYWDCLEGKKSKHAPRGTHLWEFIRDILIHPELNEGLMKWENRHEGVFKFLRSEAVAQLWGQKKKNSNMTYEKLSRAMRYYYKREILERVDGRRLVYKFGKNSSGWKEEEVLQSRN
# How it was run: as §1
# [9] = target: CRX (Homo sapiens, UniProt O43186 1-299); details: protein: recombinant; tags: N-terminal GST; dsDNA, one strand shown
# How it was run: as §1
# [10] = target: ETV1 (Homo sapiens, UniProt P50549 1-477); details: protein: recombinant; tags: N-terminal GST; dsDNA, one strand shown
# How it was run: as §1
# Sequence of CRX (O43186 whole entry): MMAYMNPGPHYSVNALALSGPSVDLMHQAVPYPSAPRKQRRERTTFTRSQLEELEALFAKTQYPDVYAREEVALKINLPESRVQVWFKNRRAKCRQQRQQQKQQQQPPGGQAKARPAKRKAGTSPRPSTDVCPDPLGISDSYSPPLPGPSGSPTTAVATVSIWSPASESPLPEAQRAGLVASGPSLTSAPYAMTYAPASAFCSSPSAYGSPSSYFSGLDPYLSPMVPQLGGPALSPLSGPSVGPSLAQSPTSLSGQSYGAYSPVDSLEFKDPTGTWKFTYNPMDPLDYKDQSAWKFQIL
# Sequence of ELF4 (Q99607 whole entry): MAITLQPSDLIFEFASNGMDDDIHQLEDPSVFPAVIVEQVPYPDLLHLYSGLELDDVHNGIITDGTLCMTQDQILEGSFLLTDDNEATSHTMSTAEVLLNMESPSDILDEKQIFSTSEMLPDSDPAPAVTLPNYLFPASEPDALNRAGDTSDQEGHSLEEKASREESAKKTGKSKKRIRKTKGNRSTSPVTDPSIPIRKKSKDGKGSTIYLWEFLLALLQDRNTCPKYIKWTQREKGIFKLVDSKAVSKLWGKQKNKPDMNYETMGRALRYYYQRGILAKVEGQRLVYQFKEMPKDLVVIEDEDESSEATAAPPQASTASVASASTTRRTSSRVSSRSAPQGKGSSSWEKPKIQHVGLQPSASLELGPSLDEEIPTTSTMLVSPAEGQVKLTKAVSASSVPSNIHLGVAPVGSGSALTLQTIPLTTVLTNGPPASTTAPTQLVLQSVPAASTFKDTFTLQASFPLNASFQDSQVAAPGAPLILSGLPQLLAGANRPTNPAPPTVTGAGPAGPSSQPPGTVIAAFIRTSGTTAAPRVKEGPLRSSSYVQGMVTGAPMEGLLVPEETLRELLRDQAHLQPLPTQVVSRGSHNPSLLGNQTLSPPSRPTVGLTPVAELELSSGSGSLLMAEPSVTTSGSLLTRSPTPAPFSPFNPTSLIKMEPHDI
# Sequence of ETV5 (P41161 whole entry): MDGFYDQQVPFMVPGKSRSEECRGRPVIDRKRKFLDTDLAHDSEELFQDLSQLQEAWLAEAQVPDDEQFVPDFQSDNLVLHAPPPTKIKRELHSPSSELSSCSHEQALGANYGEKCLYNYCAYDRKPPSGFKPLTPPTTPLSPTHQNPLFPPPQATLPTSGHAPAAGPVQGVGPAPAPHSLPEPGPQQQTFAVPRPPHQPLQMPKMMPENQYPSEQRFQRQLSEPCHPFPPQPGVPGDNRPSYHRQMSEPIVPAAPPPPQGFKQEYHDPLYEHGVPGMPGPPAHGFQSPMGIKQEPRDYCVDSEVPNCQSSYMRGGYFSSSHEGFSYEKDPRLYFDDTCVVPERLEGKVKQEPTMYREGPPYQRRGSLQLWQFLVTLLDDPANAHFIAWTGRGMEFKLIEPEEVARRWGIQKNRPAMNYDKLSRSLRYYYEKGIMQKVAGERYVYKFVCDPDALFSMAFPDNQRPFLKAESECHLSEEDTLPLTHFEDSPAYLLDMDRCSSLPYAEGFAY
# Sequence of HSF1 (Q00613 whole entry): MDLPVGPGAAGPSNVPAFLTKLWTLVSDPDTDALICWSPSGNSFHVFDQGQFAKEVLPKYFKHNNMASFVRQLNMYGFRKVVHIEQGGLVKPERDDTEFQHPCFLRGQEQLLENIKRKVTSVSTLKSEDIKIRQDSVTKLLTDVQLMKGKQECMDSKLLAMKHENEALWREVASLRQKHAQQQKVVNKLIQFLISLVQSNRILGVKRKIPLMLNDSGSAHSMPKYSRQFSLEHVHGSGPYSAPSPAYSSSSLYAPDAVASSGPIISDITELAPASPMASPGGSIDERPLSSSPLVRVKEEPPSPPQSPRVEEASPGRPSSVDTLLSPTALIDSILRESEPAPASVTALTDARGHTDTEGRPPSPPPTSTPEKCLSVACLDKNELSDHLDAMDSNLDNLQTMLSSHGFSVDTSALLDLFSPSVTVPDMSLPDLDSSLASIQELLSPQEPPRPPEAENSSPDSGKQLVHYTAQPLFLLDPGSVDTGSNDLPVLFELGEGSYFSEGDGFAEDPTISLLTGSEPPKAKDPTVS
# Sequence of ETV1 (P50549 whole entry): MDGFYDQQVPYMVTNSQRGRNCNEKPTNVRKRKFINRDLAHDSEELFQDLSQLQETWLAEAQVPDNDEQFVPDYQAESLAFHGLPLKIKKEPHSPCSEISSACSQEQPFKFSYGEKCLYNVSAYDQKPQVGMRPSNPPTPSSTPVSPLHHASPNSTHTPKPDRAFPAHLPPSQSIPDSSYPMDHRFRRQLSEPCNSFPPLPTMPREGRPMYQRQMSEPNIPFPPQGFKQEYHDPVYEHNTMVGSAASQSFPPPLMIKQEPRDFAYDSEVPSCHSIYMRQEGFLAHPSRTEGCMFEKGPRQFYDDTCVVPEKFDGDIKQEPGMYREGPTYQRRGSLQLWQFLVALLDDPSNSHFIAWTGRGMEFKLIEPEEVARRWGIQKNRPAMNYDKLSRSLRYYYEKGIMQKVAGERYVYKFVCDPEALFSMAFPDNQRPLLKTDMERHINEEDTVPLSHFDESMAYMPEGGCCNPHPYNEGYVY
sequence,measurement,setting,value
TGGTCT,binding signal,[1],"1.45 fold enrichment (6-mer frequency, TF over GST control)"
same,binding signal,[2],"1.52 fold enrichment (6-mer frequency, TF over GST control)"
same,binding signal,[3],"1.12 fold enrichment (6-mer frequency, TF over GST control)"
same,binding signal,[4],"1.34 fold enrichment (6-mer frequency, TF over GST control)"
same,binding signal,[5],"1.57 fold enrichment (6-mer frequency, TF over GST control)"
same,binding signal,[6],"1.48 fold enrichment (6-mer frequency, TF over GST control)"
same,binding signal,[7],"1.33 fold enrichment (6-mer frequency, TF over GST control)"
same,binding signal,[8],"1.28 fold enrichment (6-mer frequency, TF over GST control)"
same,binding signal,[9],"1.17 fold enrichment (6-mer frequency, TF over GST control)"
same,binding signal,[10],"1.5 fold enrichment (6-mer frequency, TF over GST control)"
